Structures are written as SMILES. Inconclusive results are not listed. Activity calls are given as the source filed them. Unless noted, the call rests on the fitted dose curve; in most records, active means well fitted curve in the direction sought with a large enough effect; inconclusive means small, poorly fitted or top-dose-only effect, or another doubt; inactive means no such curve, though single readings can be large; an effect the other way counts as inactive or inconclusive.

Test [1] concerns the target Lysosomal acid glucosylceramidase (Homo sapiens) (UniProt P04062). Briefly: Glucocerebrosidase-p2 (AID 348; in the data active means potency below about 10 µM; further: potency means the concentration at half of the fitted maximal effect). The note with it: purified GBA, blue fluorogenic substrate, 40 min. Put shortly: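 Normal human glucocerebrosidase (0.2 nM) with blue fluorogenic substrate (80 uM final) in citrate/phosphate pH 5.9 with 10mM sodium taurocholate, 0.01% tween-20; 40 min RT, NaOH/glycine stop; fluorescence Ex 365/Em 440; AC50 from a titration from 0.6 nM upwards.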

Test [2] in a line: AP1 Signaling Pathway (AID 357; active means well fitted curve in either direction with a large enough effect, not every such curve was filed as active;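 further: ME-180 reporter cells stimulated with EGF at its EC50 level; on the % scale 0 is the no-effect control and ±100 the full control effect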). To be noted: ME-180 AP-1-bla reporter, EGF-induced, beta-lactamase ratio, 5 h; at 7.69 µM (top of the series) unless noted. Put shortly:
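AP-1-bla ME-180 cells, Opti-MEM + 0.5% dialyzed FBS, plated overnight 37 °C. Cpd titration + EC50 EGF, 5 h 37 °C. CCF4 2.5 h RT; ex 405, em 460/530 ratio → %activity, AC50.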

A short description of test [3]: NFAT Signaling Pathway (AID 444; active means well fitted curve in either direction with a large enough effect, not every such curve was filed as active;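 further: carbachol stimulus at about its EC50 of 1 µM final; on the % scale 0 is the no-effect control and ±100 the full control effect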). To be noted: Jurkat NFAT-bla M1, carbachol, beta-lactamase ratio, 5 h; at 7.69 µM (top of the series) unless noted. Put shortly: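 Jurkat cells with NFAT-driven β-lactamase reporter and co-expressed M1 receptor, stimulated with carbachol (final 1 uM, ~EC50), compound titration, 5 h at 37 °C. CCF4 loaded 1 h at RT; 460/530 nm ratio gave %activity and AC50.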

Test [4] is described as follows: Stat Signaling Pathway (AID 446; active means well fitted curve in either direction with a large enough effect, not every such curve was filed as active;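 further: ME-180 cervical cancer cells given 40 pM IL-6 alongside compound; SIE-controlled beta-lactamase reporter measured as 460/530 nm FRET emission ratio; on the % scale 0 is the no-effect control and ±100 the full control effect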). The note with it: ME-180 (cervical carcinoma) SIE beta-lactamase reporter, IL-6 stimulated, 5 h; at 7.69 µM (top of the series) unless noted. A digest of the protocol:
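Compound effects on IL-6-induced STAT reporter activity were measured in ME-180 cells. After overnight culture, cells were co-treated with 40 pM IL-6 for 5 hrs before beta-lactamase substrate loading at room temperature.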

Test [5] addresses Glucocorticoid receptor (Homo sapiens) (UniProt P04150). The test can be described thus: GR-GFP Redistribution (AID 450;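 active means compounds whose dose series gives a full or clear partial fitted curve of increased nuclear translocation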; further: potency means the concentration at half of the fitted maximal effect). To be noted: U2OS GR-GFP nuclear translocation, laser cytometry, 2 h.
Test [6] has the same target. Briefly: GR-EFC Redistribution (AID 451; calls by dose curve; further: potency means the concentration at half of the fitted maximal effect). The note with it: CHO-K1 GR-EFC translocation, beta-gal luminescence, 2 h. A digest of the protocol: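 CHO-K1 cells expressing nuclear EA and GR-ED fragments of b-gal; compounds titrated up to 46 uM final, 2 h at 37 C. GR nuclear translocation read as complemented b-gal luminescence after 1 h RT detection.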
The target in test [7] is Mitogen-activated protein kinase 10 (Mus musculus) (UniProt Q61831). Briefly: JNK3 AlphaScreen Assay (AID 530; active means well fitted curve in either direction with a large enough effect, not every such curve was filed as active;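 further: kinase came from lysate of stimulated human HepG2 cells; signal reports phosphorylation of biotinylated GST-cJun 1-79 at Ser73 with 10 µM ATP; on the % scale 0 is the no-effect control and ±100 the full control effect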). To be noted: JNK3 lysate, c-Jun phosphorylation; series mostly up to 57.1 µM. A digest of the protocol:
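Activity was read by AlphaScreen after JNK3-containing HepG2 lysate (cytokine pre-activated) phosphorylated biotinylated GST-cJun with 10 uM ATP at room temperature. Phospho-Ser73 cJun antibody with Protein-A acceptor beads provided detection.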
Background: In Alpha technology, singlet oxygen from a donor bead excites a nearby acceptor bead.

The target of test [8] is 3',5'-cyclic-AMP phosphodiesterase 4B (Homo sapiens) (UniProt Q07343). The test can be described thus: qHTS Assay for Inhibitors of PDE-IV (AID 607; active means well fitted activation curve with a large enough effect in the main read-out, with a control signal flat, not every such curve was filed as active; further: % of control where 0% means no effect). To be noted: HEK293 ACTOne CNG channel cells, membrane potential fluorescence; series mostly up to 22.9 µM. Put shortly: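 ACTOne HEK293 cells carry a modified cAMP-gated CNG channel and express endogenous PDE4; plated 1000 cells/well, compounds up to 22.9 uM final. Membrane-potential dye fluorescence (ex 535/em 590) was read; parental cells received 10 uM forskolin + 100 uM RO 20-1724.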
Chain of 3',5'-cyclic-AMP phosphodiesterase 4B (Homo sapiens) (Q07343 whole entry, looked up): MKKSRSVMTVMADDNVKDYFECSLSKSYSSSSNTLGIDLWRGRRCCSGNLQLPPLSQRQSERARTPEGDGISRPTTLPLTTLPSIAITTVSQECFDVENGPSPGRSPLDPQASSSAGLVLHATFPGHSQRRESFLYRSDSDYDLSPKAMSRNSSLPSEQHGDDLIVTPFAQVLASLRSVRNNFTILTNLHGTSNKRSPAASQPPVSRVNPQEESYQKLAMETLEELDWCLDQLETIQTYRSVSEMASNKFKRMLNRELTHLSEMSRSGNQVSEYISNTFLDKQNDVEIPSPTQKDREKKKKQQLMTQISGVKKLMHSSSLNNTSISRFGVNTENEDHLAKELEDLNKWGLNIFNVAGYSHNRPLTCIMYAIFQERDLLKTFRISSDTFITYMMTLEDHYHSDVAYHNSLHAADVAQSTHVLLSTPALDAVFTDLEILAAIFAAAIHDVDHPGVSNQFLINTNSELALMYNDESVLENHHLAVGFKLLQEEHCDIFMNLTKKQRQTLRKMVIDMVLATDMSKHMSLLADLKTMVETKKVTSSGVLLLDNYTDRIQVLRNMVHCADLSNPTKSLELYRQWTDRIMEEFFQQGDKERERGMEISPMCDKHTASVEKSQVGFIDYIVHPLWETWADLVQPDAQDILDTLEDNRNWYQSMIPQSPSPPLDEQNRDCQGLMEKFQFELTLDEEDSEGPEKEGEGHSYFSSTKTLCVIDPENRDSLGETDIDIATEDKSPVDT

Test [9] in a line: qHTS Assay for Lipid Storage Modulators (AID 1519; calls by dose curve). To be noted: Drosophila S3 cells, BODIPY lipid droplet/cell ratio, laser cytometry, cells loaded with oleic acid; for activity change, negative = inhibition: at 57.5 µM (top of the series). A digest of the protocol: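 Cells seeded at 5,000 per well were treated with compounds over a concentration series and loaded with oleic acid (400 uM, as added). Lipid droplet fluorescence (488 nm excitation, 500-530 nm channel) was read by laser-scanning cytometry and normalized to 20 uM Triacsin C.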
In general terms: Quantitative high-throughput screening tests each substance at several concentrations.

The target of test [10] is Dual specificity protein kinase CLK4 (Homo sapiens) (UniProt Q9HAZ1). The test can be described thus: qHTS Assay for Inhibitors of CDC-like Kinase 4 (Kinase-Glo Assay) (AID 1770). Further: nearly all actives have a fitted effect of over 65% in size. Further: potency means the concentration at half of the fitted maximal effect. To be noted: recombinant Clk4, Kinase-Glo ATP depletion luminescence; series mostly up to 66.7 µM. A digest of the protocol: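 25 nM Clk4 with 100 uM RS repeat peptide and 1 uM ATP (final) in Tris pH7.5, 10 mM MgCl2, 4.5 h at room temperature. Remaining ATP measured by Kinase-Glo luciferase luminescence.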
Chain of Dual specificity protein kinase CLK4 (Homo sapiens) (Q9HAZ1 whole entry, looked up): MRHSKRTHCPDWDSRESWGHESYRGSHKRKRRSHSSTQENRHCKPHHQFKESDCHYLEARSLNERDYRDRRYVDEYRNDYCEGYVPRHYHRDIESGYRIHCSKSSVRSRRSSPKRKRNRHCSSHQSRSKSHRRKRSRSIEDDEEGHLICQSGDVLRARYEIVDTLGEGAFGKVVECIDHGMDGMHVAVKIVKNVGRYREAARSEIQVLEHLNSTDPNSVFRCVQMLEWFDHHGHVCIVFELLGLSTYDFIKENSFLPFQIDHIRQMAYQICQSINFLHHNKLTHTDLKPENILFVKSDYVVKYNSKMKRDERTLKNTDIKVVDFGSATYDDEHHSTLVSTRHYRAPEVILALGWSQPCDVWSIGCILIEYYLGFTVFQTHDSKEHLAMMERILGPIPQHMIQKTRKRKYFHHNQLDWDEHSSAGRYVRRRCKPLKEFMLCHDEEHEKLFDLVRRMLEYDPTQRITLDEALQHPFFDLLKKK

The target is the same in test [11]. Briefly: qHTS Assay for Inhibitors of CDC-like Kinase 4 (ADP-Glo Assay) (AID 1771). Further: nearly all actives have a fitted effect of over 70% in size. Further: potency means the concentration at half of the fitted maximal effect. The note with it: recombinant CLK4, ADP-Glo luminescence; series mostly up to 80 µM. Put shortly: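 Compounds are pin-transferred onto substrate mix (100 uM RS peptide, 1 uM ATP), then 25 nM Clk4 is added. After 1 hr at room temperature, ADP-Glo reagent runs 45 min, detection reagent 30 min, then luminescence is read.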

Test [12] has the same target. The test can be described thus: qHTS Assay for Inhibitors of CDC-like Kinase 4 (ADP-FP Assay) (AID 1795). Further: nearly all actives have a fitted effect of over 60% in size. Further: potency means the concentration at half of the fitted maximal effect. To be noted: Transcreener ADP fluorescence polarization; series mostly up to 50 µM. Put shortly: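 Recombinant Clk4 (6.25 nM) phosphorylated 100 uM RS repeat peptide with 1 uM ATP in 25 mM Tris pH 7.5, 10 mM MgCl2, 0.5 mM EGTA, 2.5 mM DTT, 0.01% Triton X-100 for 1 h. ADP was detected by Transcreener ADP2 competitive fluorescence polarization after 30 min at room temperature.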

The target in test [13] is Ubiquitin carboxyl-terminal hydrolase 1 (Homo sapiens) (UniProt O94782). The test can be described thus: Inhibitors of USP1/UAF1: Pilot qHTS (AID 504865).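 Further: rhodamine fluorescence freed from ubiquitin-rhodamine substrate followed over time; top concentration of the series differs between compounds; on the % scale 0 is the no-effect control and ±100 the full control effect; nearly all actives have a fitted effect of over 35% in size.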 To be noted: purified USP1/UAF1, Ub-rhodamine cleavage fluorescence; series mostly up to 54.9 µM. Put shortly:
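USP1/UAF1 complex at 1 nM preincubated 15 min at room temperature with compound, then Ub-Rho substrate added at 150 nM final. Fluorescence (480/540 nm) read kinetically in 50 mM HEPES pH 7.8, 0.5 mM EDTA, 1 mM TCEP, 0.1 mg/ml BSA, 0.01% Tween-20.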

Test [14] is described as follows: Primary qHTS for small molecule stabilizers of the endoplasmic reticulum resident proteome: Secreted ER Calcium Modulated Protein (SERCaMP) assay (AID 1508630). Further: on the % scale 0 is the no-effect control and ±100 the full control effect. To be noted: SH-SY5Y GLuc-SERCaMP (Gaussia luciferase released on ER calcium loss) secretion, thapsigargin, luminescence; series mostly up to 38.4 µM. A digest of the protocol:
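The SH-SY5Y reporter protocol was run at 3 concentrations up to 38.3 uM (primary) or 11 concentrations (follow-up): 16 h compound, 100 nM thapsigargin for 4 h, then extracellular luciferase luminescence.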

Test [15] has as its target Cytochrome P450 1A2 (Homo sapiens) (UniProt P05177). The test can be described thus: p450-cyp1a2 (AID 410; calls by dose curve; further: potency means the concentration at half of the fitted maximal effect). The note with it: recombinant CYP1A2, luciferin-ME demethylation, luminescence; series mostly up to 57 µM. Put shortly: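 O-Demethylation of luciferin 6' methyl ether by human CYP1A2 is monitored as luciferase luminescence. Substrate sits at Km (100uM); enzyme is 20nM. Values are scaled to 57 uM furafylline as maximal inhibition.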

For test [16], the target named is Cytochrome P450 3A4 (Homo sapiens) (UniProt P08684). The test can be described thus: qHTS Assay for Activators of Cytochrome P450 3A4 (AID 885). Further: nearly all actives have a fitted effect of over 65% in size. The note with it: recombinant CYP3A4, Luciferin-PPXE luminescence, 60 min; series mostly up to 57.1 µM. A digest of the protocol:
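CYP3A4 activity: Luciferin-PPXE O-dealkylation, 25uM substrate, 200mM KPO4, RT throughout. Read-out is luciferase luminescence; higher values reflect activation.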

Test [17] has the same target. Briefly: qHTS Assay for Inhibitors and Substrates of Cytochrome P450 3A4 (AID 884). Further: potency means the concentration at half of the fitted maximal effect; nearly all actives have a fitted effect of over 50% in size. To be noted: recombinant CYP3A4, Luciferin-PPXE luminescence; series mostly up to 57.1 µM. A digest of the protocol:
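Luminescent readout of luciferin produced by CYP3A4 (20 nM) dealkylation of Luciferin-PPXE, 25 uM (its KM). NADPH-driven reaction ran 60 min at RT after 10 min compound preincubation; data scaled to 57 uM ketoconazole as 100% inhibition.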

Test [18] addresses Cytochrome P450 2C19 (Homo sapiens) (UniProt P33261). The test can be described thus: qHTS Assay for Inhibitors and Substrates of Cytochrome P450 2C19 (AID 899). Further: potency means the concentration at half of the fitted maximal effect; nearly all actives have a fitted effect of over 60% in size. The note with it: recombinant CYP2C19, luciferin-H EGE luminescence; series mostly up to 57.1 µM. A digest of the protocol: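 Signal comes from luciferase acting on luciferin released by CYP2C19-mediated hydroxylation of Luciferin-H EGE, 10uM (KM). Assay mix: 5nM enzyme, 50mM KPO4; 60 min at 37C with NADPH regeneration. Data normalized against 57uM ketoconazole.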

Where [19] appears, read: measured here: cell count channel max response.
The mark [20] stands for this setting: measured here: lipid channel max response.

Chain of Cytochrome P450 1A2 (Homo sapiens) (P05177 whole entry, looked up): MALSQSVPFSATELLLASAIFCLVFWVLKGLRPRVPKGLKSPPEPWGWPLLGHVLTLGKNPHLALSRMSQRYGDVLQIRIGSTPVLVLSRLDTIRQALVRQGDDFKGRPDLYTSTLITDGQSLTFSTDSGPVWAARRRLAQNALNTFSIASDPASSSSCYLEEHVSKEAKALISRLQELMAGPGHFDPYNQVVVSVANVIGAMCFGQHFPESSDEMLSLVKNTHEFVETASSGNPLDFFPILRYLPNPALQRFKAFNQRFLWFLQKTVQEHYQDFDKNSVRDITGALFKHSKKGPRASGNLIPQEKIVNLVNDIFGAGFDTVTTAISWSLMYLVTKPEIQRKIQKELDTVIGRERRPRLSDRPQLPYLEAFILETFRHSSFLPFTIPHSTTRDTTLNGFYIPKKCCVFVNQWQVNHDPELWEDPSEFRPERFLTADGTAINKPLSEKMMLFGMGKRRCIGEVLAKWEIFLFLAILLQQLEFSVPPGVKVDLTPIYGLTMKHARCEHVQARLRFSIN
Chain of Glucocorticoid receptor (Homo sapiens) (P04150 whole entry, looked up, the tested form may be a part): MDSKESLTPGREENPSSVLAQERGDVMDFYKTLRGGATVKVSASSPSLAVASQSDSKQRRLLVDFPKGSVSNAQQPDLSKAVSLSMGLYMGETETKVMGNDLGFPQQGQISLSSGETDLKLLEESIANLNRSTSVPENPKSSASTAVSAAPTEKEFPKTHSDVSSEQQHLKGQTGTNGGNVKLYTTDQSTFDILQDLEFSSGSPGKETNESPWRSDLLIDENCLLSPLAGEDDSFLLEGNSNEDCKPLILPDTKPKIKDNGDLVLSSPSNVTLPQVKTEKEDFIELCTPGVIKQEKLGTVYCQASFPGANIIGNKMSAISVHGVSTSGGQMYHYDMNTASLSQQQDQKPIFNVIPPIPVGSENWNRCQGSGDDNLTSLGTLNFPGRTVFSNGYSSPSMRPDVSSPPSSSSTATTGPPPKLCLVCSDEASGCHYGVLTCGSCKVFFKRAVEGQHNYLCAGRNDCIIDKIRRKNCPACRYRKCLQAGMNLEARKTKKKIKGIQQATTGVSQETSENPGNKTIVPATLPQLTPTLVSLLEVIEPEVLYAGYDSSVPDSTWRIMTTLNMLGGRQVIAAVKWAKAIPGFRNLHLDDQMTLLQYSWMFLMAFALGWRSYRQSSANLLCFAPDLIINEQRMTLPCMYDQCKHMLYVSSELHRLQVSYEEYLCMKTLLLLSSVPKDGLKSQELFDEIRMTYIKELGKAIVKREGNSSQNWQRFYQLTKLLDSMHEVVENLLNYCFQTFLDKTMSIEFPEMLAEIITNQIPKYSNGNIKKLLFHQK
Chain of Lysosomal acid glucosylceramidase (Homo sapiens) (P04062 whole entry, looked up): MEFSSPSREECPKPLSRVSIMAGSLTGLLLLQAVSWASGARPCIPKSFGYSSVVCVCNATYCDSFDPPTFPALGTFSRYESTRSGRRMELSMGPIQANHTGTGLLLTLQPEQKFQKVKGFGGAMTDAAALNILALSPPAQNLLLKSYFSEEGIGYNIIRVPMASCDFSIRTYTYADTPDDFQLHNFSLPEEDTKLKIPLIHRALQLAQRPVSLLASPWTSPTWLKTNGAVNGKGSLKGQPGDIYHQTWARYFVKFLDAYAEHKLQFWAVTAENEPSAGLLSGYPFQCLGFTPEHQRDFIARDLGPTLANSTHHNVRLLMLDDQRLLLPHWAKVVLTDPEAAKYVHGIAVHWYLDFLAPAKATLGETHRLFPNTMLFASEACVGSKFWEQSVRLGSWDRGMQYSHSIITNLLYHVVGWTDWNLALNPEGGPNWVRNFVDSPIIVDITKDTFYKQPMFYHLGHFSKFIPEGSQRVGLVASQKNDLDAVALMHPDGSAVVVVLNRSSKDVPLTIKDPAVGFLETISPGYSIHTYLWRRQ
Chain of Ubiquitin carboxyl-terminal hydrolase 1 (Homo sapiens) (O94782 whole entry, looked up): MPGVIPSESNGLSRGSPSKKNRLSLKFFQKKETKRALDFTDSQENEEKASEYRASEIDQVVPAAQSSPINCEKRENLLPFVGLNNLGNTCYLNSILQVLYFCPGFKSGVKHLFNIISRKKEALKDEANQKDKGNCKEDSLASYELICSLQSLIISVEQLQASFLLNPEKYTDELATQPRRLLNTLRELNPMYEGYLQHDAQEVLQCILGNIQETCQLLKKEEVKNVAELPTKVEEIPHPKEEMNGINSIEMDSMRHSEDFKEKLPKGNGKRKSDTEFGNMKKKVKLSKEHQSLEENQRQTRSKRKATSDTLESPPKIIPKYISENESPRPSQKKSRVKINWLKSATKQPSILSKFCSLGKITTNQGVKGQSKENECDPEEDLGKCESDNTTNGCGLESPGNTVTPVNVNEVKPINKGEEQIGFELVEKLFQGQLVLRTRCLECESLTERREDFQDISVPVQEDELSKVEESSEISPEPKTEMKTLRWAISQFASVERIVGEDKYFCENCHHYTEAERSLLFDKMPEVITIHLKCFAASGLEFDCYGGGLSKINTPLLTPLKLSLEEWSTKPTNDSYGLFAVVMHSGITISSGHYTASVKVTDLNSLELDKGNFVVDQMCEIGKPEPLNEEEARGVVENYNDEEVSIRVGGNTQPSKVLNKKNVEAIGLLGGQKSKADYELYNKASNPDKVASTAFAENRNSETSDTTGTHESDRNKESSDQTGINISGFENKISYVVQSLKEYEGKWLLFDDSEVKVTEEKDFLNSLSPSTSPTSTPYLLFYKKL
Chain of Cytochrome P450 3A4 (Homo sapiens) (P08684 whole entry, looked up): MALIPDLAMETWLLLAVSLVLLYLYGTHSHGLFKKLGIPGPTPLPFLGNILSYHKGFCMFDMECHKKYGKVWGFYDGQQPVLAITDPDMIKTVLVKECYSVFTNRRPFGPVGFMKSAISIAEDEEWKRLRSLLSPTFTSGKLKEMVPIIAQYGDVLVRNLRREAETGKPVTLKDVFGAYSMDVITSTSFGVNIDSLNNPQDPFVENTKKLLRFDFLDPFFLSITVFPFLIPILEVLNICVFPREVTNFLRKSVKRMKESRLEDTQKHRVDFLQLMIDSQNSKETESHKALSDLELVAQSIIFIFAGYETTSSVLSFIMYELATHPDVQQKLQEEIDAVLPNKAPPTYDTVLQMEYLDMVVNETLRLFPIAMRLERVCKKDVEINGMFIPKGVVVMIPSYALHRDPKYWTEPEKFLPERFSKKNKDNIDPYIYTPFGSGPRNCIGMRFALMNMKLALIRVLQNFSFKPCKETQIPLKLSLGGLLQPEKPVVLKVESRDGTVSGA
Chain of Cytochrome P450 2C19 (Homo sapiens) (P33261 whole entry, looked up): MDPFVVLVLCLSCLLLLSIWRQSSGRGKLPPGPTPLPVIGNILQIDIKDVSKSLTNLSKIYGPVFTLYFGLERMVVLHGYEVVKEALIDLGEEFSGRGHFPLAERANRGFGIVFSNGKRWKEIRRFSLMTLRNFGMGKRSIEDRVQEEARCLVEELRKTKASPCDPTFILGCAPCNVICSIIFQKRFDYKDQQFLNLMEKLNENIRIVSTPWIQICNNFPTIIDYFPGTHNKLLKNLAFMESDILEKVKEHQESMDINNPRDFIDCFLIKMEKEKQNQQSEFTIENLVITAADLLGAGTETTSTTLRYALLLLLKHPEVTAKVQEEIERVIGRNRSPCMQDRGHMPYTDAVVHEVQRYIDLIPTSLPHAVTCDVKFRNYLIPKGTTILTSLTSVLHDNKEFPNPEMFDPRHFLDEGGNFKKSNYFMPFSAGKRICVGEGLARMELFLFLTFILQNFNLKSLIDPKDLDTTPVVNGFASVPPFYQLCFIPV

As for `COCCn1c(=O)c(-c2ccc(F)cc2)nc2cnc(OC)nc21`, the Potency in test [1] was > 11.4 µM (inactive); in test [5] it was > 9.22 µM (inactive); in test [6], > 46 µM (inactive). Besides, the activity change, negative = inhibition in test [2] was -3.31% (inactive); in [3] it was 15.2% (inactive); in test [9], 4.45% (inactive). Besides, the activity, negative = inhibition in test [4] is -15% (inactive). Also, in [7], the molecule was called inactive. In addition, the Potency result in [8], in [10], in test [11], in [12], in [13] and in [14] was “inactive” each time. Besides, the results for the max response in test [9] (setting [19]) and in [9] (setting [20]) were 6.98% and 9.8%, respectively.

Consider `Cc1noc(C)c1-c1ccc2ncnc(Nc3ccc(F)cc3)c2c1`, for which the Potency was > 11.4 µM (inactive) in [1]; 3.98 µM (active) in test [15]; > 46 µM (inactive) in test [5]; > 46 µM (inactive) in test [6]; 4.47 µM (active) in test [10]; 6.31 µM (active) in [11]. The Potency in [12] is 3.16 µM (active). Further, the activity change, negative = inhibition in test [2] was -20.2% (inactive); in [9] it was 6.07% (inactive). Further, in [4], the activity, negative = inhibition is -24.6% (inactive). The result in [7] was inactive. Moreover, the Potency result in test [8], in test [16], in test [13] and in [14] was “inactive” in each case. The max response was 23.8% in [9] (setting [19]) and 29.1% in [9] (setting [20]).

For the molecule `CN1CCN(c2ncncc2-c2ccc(C(=O)N(C)C)cc2)CC1`, the Potency in test [1] is > 11.4 µM (inactive); in test [15] it was 15.8 µM (active); in [5], > 46 µM (inactive); in [6] it was > 46 µM (inactive). Also, the activity change, negative = inhibition in test [2] is 14.8% (inactive); in [3] it was 4.17% (inactive); in test [9] it was 1.02% (inactive). Also, the call in test [7] was inactive. Also, the Potency entry in test [8], in test [10], in test [11], in test [12], in test [13] and in test [14] was “inactive” each time. Moreover, the max response in test [9] (setting [19]) amounted to 12.3%; in [9] (setting [20]), 11.3%.

`CN1CCN(c2ncc3ncc(=O)n(C4CC4)c3n2)CC1`: the results for the Potency in [1], in test [5] and in test [6] were > 11.4 µM (inactive), > 9.22 µM (inactive) and > 46 µM (inactive), respectively. Also, the activity change, negative = inhibition in test [2] is -15.2% (inactive); in test [3] it was -12.8% (inactive); in [9] it was -0.747% (inactive). Further, the activity, negative = inhibition in test [4] is -9.77% (inactive). Also, in test [7], the molecule was called inactive. Moreover, the Potency entry in [8], in [10], in [11], in test [12], in [13] and in [14] was “inactive” each time. Also, the max response in test [9] (setting [19]) was -13.5%; in [9] (setting [20]), -12.9%.

Take `Fc1ccc(Nc2ncncc2-c2ccccc2C(F)(F)F)cc1`: the Potency in test [1] is > 11.4 µM (inactive); in [15], 20 µM (active); in test [5] it was > 46 µM (inactive); in test [6], > 46 µM (inactive); in test [17], 0.398 µM (active); in test [18], 7.94 µM (active). Further, the activity change, negative = inhibition is -13.5% (inactive) in [2] and 3.62% (inactive) in [9]. The activity, negative = inhibition in [4] was 23.6% (inactive). In addition, the molecule was classed as inactive in [7]. The Potency entry in test [16], in [10], in test [11], in test [12], in test [13] and in test [14] was “inactive” each time. Besides, the results for the max response in test [9] (setting [19]) and in test [9] (setting [20]) were 13% and 14.7%, respectively.

Turning to `CN(C)c1ncc2nc(-c3cn(C)c4ccccc34)c(=O)n(C[C@H]3CCCO3)c2n1`, the Potency in test [1] is > 11.4 µM (inactive); in test [5], > 9.22 µM (inactive); in [6] it was > 46 µM (inactive). Besides, the activity change, negative = inhibition in test [2] was -23.8% (inactive); in [3], 3.82% (inactive); in test [9], 6.78% (inactive). Further, in test [4], the activity, negative = inhibition was -10.1% (inactive). In addition, the call in test [7] was inactive. Besides, the values for the max response in test [9] (setting [19]) and in test [9] (setting [20]) were 5.1% and 8.36%, respectively. Besides, the Potency entry in test [10], in test [11], in test [12], in [13] and in [14] was “inactive” throughout.
